Most compounds without a hit are left out; they make up all but 21% or so of the library.
DRD3 agonist = D3 dopamine receptor (human) agonism; P35462; D3R DiscoveRx beta-arrestin cells, luminescence, 90 min; max activation, %; hit rate 0.58% among 410,000; AID 652048; in the data active = max activation above about 30%; note: 0% is about no effect
Target sequence (P35462 whole entry, looked up): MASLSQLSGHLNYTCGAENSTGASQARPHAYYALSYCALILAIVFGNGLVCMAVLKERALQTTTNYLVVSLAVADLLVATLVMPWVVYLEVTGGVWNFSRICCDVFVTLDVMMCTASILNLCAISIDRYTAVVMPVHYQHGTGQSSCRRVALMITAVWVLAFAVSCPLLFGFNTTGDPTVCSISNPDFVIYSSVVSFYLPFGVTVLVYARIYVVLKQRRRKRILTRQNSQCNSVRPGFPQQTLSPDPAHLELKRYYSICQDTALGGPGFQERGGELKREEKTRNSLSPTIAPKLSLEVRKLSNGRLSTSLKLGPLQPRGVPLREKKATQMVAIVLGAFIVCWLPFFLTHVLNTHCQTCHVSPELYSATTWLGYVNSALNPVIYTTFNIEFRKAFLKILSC
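Cells at 1500/well, incubated overnight, then treated with pinned compounds (dopamine as control) for 90 min at 37 degrees C. DiscoveRx reagent added for 30 - 60 minutes at room temperature; luminescence read.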
ClpP mod = qHTS Assay for Activators of ClpP; purified B. subtilis ClpP, FRET peptide cleavage, 20 min; Potency, µM (titrated, usually from 57.5 µM), for the others: at the top dose activity change, negative = active; hit rate 1.9% among 340,000; active = well fitted falling curve with a large enough effect; inconclusive = small, poorly fitted or top-dose-only effect; inactive = no such curve, though single readings can be large or run the other way; note: potency is the fitted concentration of half-maximal effect; the source files actives as falling curves though it sought activators and does not explain the sign; nearly all actives have a fitted effect of over 65% in size
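Purified B. subtilis ClpP, 10 microg/mL final in Tris/HCl pH8 with KCl, BSA, glycerol and Tween-20, cleaved an Abz/nitrotyrosine-quenched decapeptide. Fluorescence (ex 320, em 430) was read at 0 and 20 min at room temperature. Delta was normalized to 5.8 microM ADEP and DMSO/no-enzyme controls.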
IL1B secr inh = inhibitors of inflammasome signaling (IL-1 beta secretion); AID 743279; THP-1 LPS/ATP IL-1B secretion, AlphaLISA, 16 h; stronger effect = lower value; hit rate 4.7% among 360,000; activity change, % at 57.5 µM; in the data active = activity change below about -50%; inconclusive = mostly about -30% to -49%; note: % is set by controls: 0 for no effect and ±100 for the full control effect
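Secreted IL-1B measured by AlphaLISA bead assay after 16 h compound exposure of THP-1 cells; compounds (final up to 57.5 uM) added 1 h before LPS (250 ng/mL) and ATP (1.25 mM) stimulation; lower signal means less secretion.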
D3 antag = antagonists of human D3 dopamine receptor | max response, negative = inhibition, % | D3R cells, DiscoveRx beta-arrestin luminescence, antagonist mode; stronger effect = lower value | hit rate 2.5% among 360,000 | P35462 | AID 652054; in the data active = max response below about -50%; inconclusive = no clear call, values can overlap the other calls; note: % is set by controls: 0 for no effect and ±100 for the full control effect
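Cells plated overnight at 1500 cells/well, then exposed to library compounds with dopamine controls for 90 minutes at 37 degrees C. DiscoveRx reagent added for 30–60 minutes at room temperature; luminescence read, quantitative HTS format.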
DT40 TDP1 no CPT = qHTS for Inhibitors of human tyrosyl-DNA phosphodiesterase 1 (TDP1): qHTS in cells in absence of CPT | DT40 Tdp1-/- hTDP1 cells, no CPT, ATP luminescence, 48 h | Potency, µM (titrated, usually from 46.2 µM), without a hit: at the top dose activity change, negative = growth inhibition, usual class: inhibitors | hit rate 15% among 420,000; note: potency is the fitted concentration of half-maximal effect; % is set by controls: 0 for no effect and ±100 for the full control effect; nearly all actives have a fitted effect of over 55% in size
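Growth of hTDP1-complemented DT40 Tdp1-knockout cells is measured by ATP luminescence after at least 48 hr compound exposure at 37 °C, with DMSO substituting for the 20 nM CPT used in the parallel screen.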
TDP1 cell CPT = DT40-hTDP1 cell growth loss with CPT; chicken DT40 Tdp1-/-;hTDP1 cells + 20 nM CPT, ATP luminescence, 48 h; Potency, µM (top dose mostly 46.2 µM), without a hit: top-dose activity change, negative = growth inhibition, most hits filed as inhibitors; hit rate 12% among 420,000; AID 686979; note: potency is the fitted concentration of half-maximal effect; % is set by controls: 0 for no effect and ±100 for the full control effect; nearly all actives have a fitted effect of over 55% in size
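Chicken DT40 Tdp1-/- cells complemented with human TDP1, 400 cells/well, exposed to compounds plus 20 nM camptothecin for at least 48 h at 37 C; viability read as ATP content by CellTiter-Glo luminescence.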
* hit, by the source's call; ? = inconclusive; . = no result given. Unless noted, calls come from the whole dose curve; as a rule, active = well fitted inhibition curve with a large enough effect; inconclusive = small, poorly fitted or top-dose-only effect; inactive = flat fitted curve, though single readings scatter.

SMILES	DRD3 agonist	ClpP mod	IL1B secr inh	D3 antag	DT40 TDP1 no CPT	TDP1 cell CPT
Cc1ccc([C@H]2N[C@]3(CCCN(CC4CCCCC4)C3=O)[C@H]3C(=O)N(C)C(=O)[C@@H]23)cc1	-7	1%	-15	-21	-27%	?
Cn1c(-c2ccccc2)cnc1NCc1cc(Cl)ccc1O	-12	-1%	-55*	-15	-15%	-6%
CC(=O)CSc1nnc(C(F)(F)F)n1C	3	1%	24	3	-10%	8%
CCN1C(=O)C(Cc2nc3ccccc3c(=O)n2-c2ccc(OC)cc2)c2ccccc21 (centres undefined)	0	0%	.	.	?	?
Cc1ccc(NC(=S)N(CCN(C)C)C(C)c2ccco2)c(C)c1 (centres undefined)	-4	0%	-14	-5	?	?
N#Cc1cccnc1N1CCN(C(=O)COCC(=O)O)CC1	-4	5%	9	10	-10%	1%
O=C(C[n+]1cccc(Br)c1)c1ccc(Br)cc1	.	1%	.	.	-4%	-9%
COC(=O)CNC(=O)CSc1nc2sc(-c3ccccc3)cc2c(=O)n1-c1ccccc1	2	?	-66*	-15	-27%	?
CCc1ccc(NC(=O)CSc2nnc(-c3ccccc3)n2C)cc1	.	-1%	.	.	-2%	16µM*
CCN1CCN(c2oc(COc3ccc(-c4ccccc4)cc3)nc2C#N)CC1	-20	0%	-25	-80*	?	?
Cc1c(C(=O)NCc2cccc(Cl)c2)sc2nc[nH]c(=O)c12	-11	22µM*	.	.	?	?
CS(=O)(=O)c1ccc(-c2nc(-c3ccc(F)cc3)c(-c3ccncc3)[nH]2)cc1	.	.	.	.	27µM*	?
COC(=O)C1=CN(c2ccc(F)cc2)C=C(C(=O)OC)C1c1cccc([N+](=O)[O-])c1	3	.	-1	-14	26µM*	-25%
CCCCN(C(=O)c1ccco1)C1CCS(=O)(=O)C1 (centres undefined)	0	0%	8	-9	5%	4%
N#CC(CCc1ccc([N+](=O)[O-])cc1)(CCc1ccc([N+](=O)[O-])cc1)C(N)=O	-4	.	0	-1	13µM*	23µM*
Cc1ccc(CN2C3=NCCCN3c3ccccc32)cc1	-4	-3%	-4	0	?	15µM*
CCN(CC)CCn1c2ccccc2c2n[nH]c(=S)nc21	-5	.	33	3	-11%	4%
Cc1ccc(C)c(NC(=O)c2ccc3nc(CCc4ccccc4)oc3c2)c1	7	22%	.	.	-30%	-19%
C/C(=N\OC(=O)NC1CCCCC1)c1sc(-c2ccccc2)nc1C	-2	-13%	?	-20	21µM*	26µM*
CC12CCC(C(=NO)C1=O)C2(C)C (centres undefined)	5	-4%	-3	24	10%	-4%
O=C1CN(C(=O)C2CCCCC2)C(c2ccccc2)c2cc(F)ccc2N1 (centres undefined)	-4	-2%	.	.	?	?
CN(Cc1ccccc1)C(=O)CSc1nc(-c2ccc(F)cc2)cc(C(F)(F)F)n1	-6	-19%	.	.	15µM*	21µM*
CCCc1nc2oc3c(NCC4CCCO4)ncnc3c2c2c1COC(C)(C)C2 (centres undefined)	-1	?	0	-6	?	29µM*
